PubChem BioAssay (NCI)
This is part of a sample that, as a whole, favours compounds with a hit. Of some 83,000 tested, about 20% had one in any assay.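 Note: values are percent growth. 100 is the growth of untreated cells, values between 100 and 0 indicate rising inhibition; between -100 and 0 indicates cell death.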 Calls of active or inactive are those of the source. Rule for the calls: active = growth percent below 10; inactive = the rest.

What follows are compounds tested on SNB-19 CNS (assay: NCI-60 one-dose screen, 48 h (100 = growth as untreated, 0 = no growth, -100 = all killed)). Conditions: 10 µM unless noted.
For `OC(c1ccccc1)(c1ccccc1)c1ccccc1-c1ccccc1`, the growth was 94% (inactive).
With `Clc1ccc(-c2nc(-c3c[nH]c4ncccc34)cs2)cc1` the growth was 48.7% [100 µM] (inactive).
For `CC(=O)c1cc(-c2ccccc2N)n(-c2ccc3c(c2)OCO3)c1C`, the growth was 18.6% (inactive).
With `CC1O[C@@H]2C[C@@](O)([C@H]1O)n1c3ccccc3c3c4c(c5c6ccccc6n2c5c31)C(=O)NC4=O` (stereo not given in full) the growth was 35% (inactive).
In the case of `COC(=O)/C(CCC=C(C)C)=C1\[C@@H](OC(C)=O)C[C@@]2(C)[C@H]1CC(=O)[C@H]1[C@@]3(C)CCC(N4CCCC4)[C@@H](C)[C@@H]3CC[C@@]12C` (stereo not given in full), the growth is reported as 107% (inactive).
In the case of `CN(C)c1ccc(/C=C2/C=C(c3ccccc3)OC2=O)cc1`, the growth is reported as 107% (inactive).
In the case of `COc1cc(-c2nc3occn3c2-c2ccnc(NCCCNS(=O)(=O)c3ccccc3)n2)ccc1F`, the growth is reported as 78.2% (inactive).
With `O=C(Nc1ccccc1)c1sc(-c2ccccc2)cc1O` the growth was 101% (inactive).
`CCOC(=O)c1c2c(n3c1NCC3)-c1ccccc1C2=O` was tested, and the growth was 99.3% (inactive).
With `C/C(=N\Nc1nc(C)cs1)c1cc2ccccc2o1` the growth was 96.4% (inactive).
`CCOC(=O)C1=C(c2ccccc2)N=c2s/c(=C/c3ccc(Br)cc3)c(=O)n2C1c1ccc(O)cc1` (stereo not given) was tested, and the growth was 86.7% (inactive).
For `COc1ccc(C2CC(c3ccc(Nc4nc(Nc5ccc(F)cc5)nc(Nc5ccc(F)cc5)n4)cc3)=NN2C(C)=O)cc1` (stereo not given), the growth was 85.2% (inactive).
For `c1ccc2cc(Cn3c[n+](Cc4ccc5ccccc5c4)c4ccccc43)ccc2c1`, the growth was -20.1% (active).
With `CN1CCN(c2ccc3c(c2)nc(NNC(=O)c2cnccn2)c2cccn23)CC1` the growth was 34.9% (inactive).
For `Cc1cc(C)c(-c2c(O)c(Br)c(-c3c(C)cc(C)c(Br)c3C)c(O)c2Br)c(C)c1Br`, the growth was 47.5% (inactive).
`CCCCCCCCCCCCCCCCCCOc1ccccc1CC(=O)NCC[N+]1(C)CCOCC1` was tested, and the growth was 25.9% (inactive).
In the case of `O=C(/C=C/c1cccc(Cl)c1)c1cccc(OCCCCOc2cccc(C(=O)/C=C/c3cccc(Cl)c3)c2)c1`, the growth is reported as 91% (inactive).
`Cc1ccc(-c2nc(C#N)c(S(=O)(=O)NCCO)o2)cc1` was tested, and the growth was 88.3% (inactive).
`NC(=O)c1ccc(NC(=O)c2oc3ccccc3c2-c2cnn(-c3ccccc3)c2)cc1` was tested, and the growth was 2.3% [50 µM] (active).
With `O=C(CBr)CN1C(=O)c2ccccc2C1=O` the growth was 115% (inactive).
`CCN(CC)c1ccc(/C=C\c2cc(C)c3cc(C)ccc3n2)cc1` was tested, and the growth was 49.5% (inactive).
`C=CCN=C(N)SCCCCCCSC(N)=NCC=C` was tested, and the growth was 102% (inactive).
For `Clc1nn2c(Cn3cnc4c(NCc5ccccc5)ncnc43)nnc2c2ccccc12`, the growth was 61.9% (inactive).
For `CCOC(=O)c1ccc2c(c1)c1c(C)c3ccncc3c(C)c1n2C`, the growth was 8.59% (active).
For `CCCCCCCCn1ccc2cc(NC(=O)Cn3cc(CN4CCCCCC4)nn3)ccc21`, the growth was 14.4% (inactive).
With `N#CC(C#N)N=Nc1ccc(Cl)cc1Cl` the growth was 102% (inactive).
With `Brc1ccc(-c2cnc3nonc3n2)cc1` the growth was 88.2% (inactive).
With `COc1cccc(C(=O)OCC(O)C(=O)NC23CC4CC(CC(C4)C2)C3)c1` (stereo not given) the growth was 97.2% (inactive).
For `O=C(Nc1cccc(NC(=O)C2CCCCC2)c1)c1ccccn1`, the growth was 111% (inactive).
With `Cc1cc(C)cc(Nc2ccc([N+](=O)[O-])c(NCCN3CCOCC3)n2)c1` the growth was 43.9% (inactive).
For `O=C(Nc1cccnc1Nc1ccc(Cl)cc1)c1cn(Cc2ccc(F)cc2)nn1`, the growth was 95.9% (inactive).
With `Cn1c(=O)c2c(c3ccccc31)OC(N)=C(C#N)C21C(=O)c2ccccc2C1=O` the growth was 88.2% (inactive).
With `COc1cccc(/C=C2\COc3ccc(O)cc3C2=O)c1` the growth was 65.6% (inactive).
With `CCc1cccc(Sc2cc(C(=O)N3Cc4ccc(OCCN(C)C)cc4C3)ccc2O)c1` the growth was 71.2% (inactive).
For `C=C(CN1CC=CCC1)[C@@H]1CC[C@]2(CO)CC[C@]3(C)[C@H](CC[C@@H]4[C@@]5(C)CC[C@H](O)C(C)(C)[C@@H]5CC[C@]43C)[C@@H]12`, the growth was 99.8% (inactive).
In the case of `COc1ccc(/C(C)=C(\c2ccc(Cl)cc2)c2ccc(OCCN3CCCC3)cc2)cc1`, the growth is reported as 52.1% (inactive).
In the case of `CC/C(Cc1ccccc1)=C(\c1ccc(OCCN2CCCCCC2)cc1)c1ccc(OC(=O)NCc2ccccc2)cc1`, the growth is reported as 72.5% (inactive).
`N=c1sc(Cc2cc(Cl)ccc2Cl)cn1CC(=O)c1ccccc1` was tested, and the growth was 63.6% (inactive).
With `Cc1cc(C(=O)Nc2cc(Nc3ncccc3-c3ncnc4nc[nH]c34)ccc2F)cc(C(F)(F)F)c1` the growth was 74.4% (inactive).
With `C[C@@H]1O[C@@H](O[C@@H]2C[C@H](c3ccc4c(c3O)C(=O)C3=C(C4=O)[C@@]4(O)C(=O)C[C@](C)(O)C[C@@]4(O)C=C3)O[C@H](C)[C@H]2O)C[C@H](O)[C@@H]1O` the growth was 91.8% (inactive).
